Results filed as inconclusive are left out. Active and inactive are the calls of the source. The call rests on the fitted dose curve; in most records, active means well fitted curve in the direction sought with a large enough effect; inconclusive means small, poorly fitted or top-dose-only effect, or another doubt; inactive means no such curve, though single readings can be large; an effect the other way counts as inactive or inconclusive.
What was measured:
[1] = qHTS of pediatric cancer cell lines to identify multiple opportunities for drug repurposing: Primary screen for A673 cells (AID 1347092); further: nearly all actives have a fitted effect of over 45% in size; on activity change, negative = cytotoxic: on the % scale 0 is the no-effect control and ±100 the full control effect
Method in brief: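 Luminescence from CellTiter-Glo, taken after 15 min at room temperature, served as the proxy for metabolically active cells following 48 h treatment. Both potency and efficacy were taken from curves fitted to the titration data.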

[2] = qHTS of pediatric cancer cell lines to identify multiple opportunities for drug repurposing: Primary screen for BT-37 cells (AID 1347094);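 on activity change, negative = cytotoxic: series mostly up to about 57 µM; plate controls were DMSO for no effect and bortezomib for full effect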
Method in brief: (§1)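 Quantitative HTS format: each compound titrated (MIPE 11 points from 0.78 nM, NPC 8 points from 0.59 nM) onto cells plated 5 hours earlier. After 48 h at 37 degrees C, CellTiter-Glo luminescence was recorded.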

[3] = qHTS of pediatric cancer cell lines to identify multiple opportunities for drug repurposing: Primary screen for U-2 OS cells (AID 1347096); further: nearly all actives have a fitted effect of over 50% in size;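 on activity change, negative = cytotoxic: plate controls were DMSO wells for no effect and bortezomib positive control wells for full effect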
Method in brief: (§2)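 Cells (500-1,000/well) rested 5 h, then received compounds for 48 h; metabolically active cells were measured by CellTiter-Glo luminescence. Final concentrations spanned up to 46 µM (MIPE, 11-point) or 0.59 nM-46 µM (NPC, 8-point) in primary screens, 11-point in follow-ups.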

[4] = qHTS of pediatric cancer cell lines to identify multiple opportunities for drug repurposing: Primary screen for Saos-2 cells (AID 1347097); further: nearly all actives have a fitted effect of over 40% in size; on activity change, negative = cytotoxic: on the % scale 0 is the no-effect control and ±100 the full control effect
Method in brief: as §1

[5] = qHTS of pediatric cancer cell lines to identify multiple opportunities for drug repurposing: Primary screen for LAN-5 cells (AID 1347100);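 on activity change, negative = cytotoxic: plate controls were DMSO neutral control for no effect and bortezomib positive control for full effect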
Method in brief: as §2

[6] = qHTS of pediatric cancer cell lines to identify multiple opportunities for drug repurposing: Primary screen for BT-12 cells (AID 1347101); further: nearly all actives have a fitted effect of over 25% in size;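 on activity change, negative = cytotoxic: plate controls were DMSO for no effect and bortezomib positive control for full effect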
Method in brief: as §2

[7] = qHTS of pediatric cancer cell lines to identify multiple opportunities for drug repurposing: Primary screen for NB-EBc1 cells (AID 1347095);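 on activity change, negative = cytotoxic: plate controls were DMSO neutral control for no effect and bortezomib for full effect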
Method in brief: as §1

[8] = qHTS of pediatric cancer cell lines to identify multiple opportunities for drug repurposing: Primary screen for NB1643 cells (AID 1347099); further: nearly all actives have a fitted effect of over 50% in size;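 on activity change, negative = cytotoxic: plate controls were DMSO neutral control for no effect and bortezomib positive control for full effect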
Method in brief: as §1

[9] = qHTS of pediatric cancer cell lines to identify multiple opportunities for drug repurposing: Primary screen for SK-N-SH cells (AID 1347098); further: nearly all actives have a fitted effect of over 65% in size;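 on activity change, negative = cytotoxic: DMSO served as neutral control and bortezomib at 2.3 µM as positive control; on the % scale 0 is the no-effect control and ±100 the full control effect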
Method in brief: as §2

[10] = qHTS of pediatric cancer cell lines to identify multiple opportunities for drug repurposing: Primary screen for SK-N-MC cells (AID 1347093);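 on activity change, negative = cytotoxic: series mostly up to about 46 µM; plate controls were DMSO neutral control for no effect and bortezomib for full effect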
Method in brief: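 Metabolically active cells were quantified by ATP-dependent luminescence (CellTiter-Glo, 15 min at room temperature) following 48 h treatment. Cells had been plated at 500-1,000 per well and settled for 5 h beforehand.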
Potency means the concentration at half of the fitted maximal effect.

CCCCCCCCCCCCc1ccc(S(=O)(=O)Nc2nncs2)cc1
inactive: Potency [1] | Potency [2] | Potency [3] | Potency [5] | Potency [6]
active: Potency [4] 18.7 µM

CCc1cc(C(C)=NOCc2ccc(C3CCCCC3)c(C(F)(F)F)c2)ccc1CN1CC(C(=O)O)C1
inactive: Potency [3]
active: Potency [1] 1.48 µM | Potency [7] 20.9 µM | Potency [8] 2.64 µM | Potency [6] 3.06 µM

O=C(C[C@@H]1CC=CCCC(=O)O[C@H](c2ccccc2)CNC1=O)NCc1ccc(Cl)cc1
inactive: Potency [1] | Potency [2] | Potency [3] | Potency [4] | Potency [9] | Potency [8] | Potency [5] | Potency [6]

Oc1ccc([C@@H]2Oc3ccc(O)cc3[C@@H]3CCC[C@@H]32)cc1
active: Potency [1] 9.35 µM | Potency [7] 7.43 µM | Potency [4] 6.62 µM | Potency [9] 24.1 µM | Potency [8] 16.6 µM | Potency [6] 24.3 µM
inactive: Potency [3]

CC[C@@]1([C@@H]2O[C@@H]([C@H]3O[C@@](O)(CO)[C@H](C)C[C@H]3C)C[C@H]2C)CC[C@H]([C@]2(C)CC[C@]3(C[C@H](O)[C@@H](C)[C@@H]([C@@H](C)[C@@H](OC)[C@H](C)C(=O)O)O3)O2)O1
active: Potency [1] 0.162 µM | Potency [2] 0.15 µM | Potency [7] 0.182 µM | Potency [4] 6.45 µM | Potency [9] 10.5 µM | Potency [8] 0.457 µM | Potency [5] 0.129 µM | Potency [6] 0.106 µM

OCCNC1CCCc2c1[nH]c1ccc(-c3ccccc3)cc21 (stereo not drawn)
inactive: Potency [8]
active: Potency [1] 23.5 µM | Potency [2] 24.3 µM | Potency [4] 18.7 µM | Potency [6] 30.6 µM

CC(C)N(CC[C@H](c1ccccc1)c1cc(CO)ccc1O)C(C)C
inactive: Potency [1] | Potency [2] | Potency [7] | Potency [3] | Potency [4] | Potency [8] | Potency [5] | Potency [6]

COc1cc([C@@H]2c3cc4c(cc3[C@H](O)[C@H]3COC(=O)[C@@H]23)OCO4)cc(OC)c1OC
inactive: Potency [9]
active: Potency [1] 0.0935 µM | Potency [7] 0.0209 µM | Potency [4] 0.118 µM | Potency [5] 0.0833 µM | Potency [6] 0.273 µM

Cc1cn([C@@H]2O[C@H](CO)[C@@H](O)[C@H]2F)c(=O)[nH]c1=O
inactive: Potency [1] | Potency [7] | Potency [3] | Potency [4] | Potency [9] | Potency [8] | Potency [5] | Potency [6]

NC(=O)c1ncn([C@@H]2O[C@H](CO)[C@@H](O)[C@@H]2O)c1N
inactive: Potency [1] | Potency [2] | Potency [7] | Potency [3] | Potency [9] | Potency [8] | Potency [5] | Potency [6]

COc1cc2c(cc1O)CCC1C2CC[C@@]2(C)C1CC[C@@H]2O (stereo partly drawn)
inactive: Potency [3] | Potency [5]
active: Potency [1] 3.72 µM | Potency [7] 0.526 µM | Potency [4] 1.05 µM

O=C(Nc1cc2cc[nH]c2cn1)c1ccccc1
active: Potency [1] 7.43 µM | Potency [2] 7.69 µM | Potency [7] 13.2 µM | Potency [4] 11.8 µM | Potency [9] 19.2 µM | Potency [8] 14.8 µM

CON=C(C(=O)N[C@@H]1C(=O)N2C(C(=O)O)=C(Cn3ccc(=N)n3CCO)CS[C@H]12)c1csc(N)n1
inactive: Potency [1] | Potency [2] | Potency [7] | Potency [3] | Potency [4] | Potency [5] | Potency [6]

Oc1cc2c(cc1O)C1c3ccc(O)c(O)c3OCC1(O)C2 (stereo not drawn)
inactive: Potency [1] | Potency [2] | Potency [3] | Potency [4] | Potency [9] | Potency [8] | Potency [5] | Potency [6]

CN(C)CCN1C(=O)c2cccc3cc(N)cc(c23)C1=O
active: Potency [1] 14.8 µM | Potency [2] 6.85 µM | Potency [7] 1.87 µM | Potency [9] 21.5 µM | Potency [8] 18.7 µM | Potency [5] 2.96 µM | Potency [6] 21.7 µM

CC[C@H]1OC(=O)[C@H](C)[C@@H](O[C@H]2C[C@@](C)(OC)[C@@H](O)[C@H](C)O2)[C@H](C)[C@@H](O[C@@H]2O[C@H](C)C[C@H](N(C)C)[C@@H]2O)[C@](C)(OC)C[C@@H](C)C(=O)[C@H](C)[C@@H](O)[C@]1(C)O
inactive: Potency [1] | Potency [2] | Potency [7] | Potency [3] | Potency [4] | Potency [5]

CC(C)(C)[C@H](NC(=O)c1ccc(N)c(Cl)c1)C(=O)N1CCC[C@@H]1C(=O)N[C@H](C#N)CC(=O)O
active: Potency [10] 0.235 µM | Potency [8] 1.05 µM
inactive: activity change, negative = cytotoxic [2] -11.4% [at 6.03 µM] | activity change, negative = cytotoxic [3] 9.94% [at 4.84 µM] | activity change, negative = cytotoxic [9] 23.1% [at 6 µM] | activity change, negative = cytotoxic [5] 8.05% [at 4.84 µM] | activity change, negative = cytotoxic [6] 15.5% [at 6.03 µM]

COc1cc2c(Nc3ccc(Cl)c(Cl)c3F)ncnc2cc1OCC1C[C@@H]2CN(C)C[C@H]2C1
active: Potency [10] 2.96 µM | Potency [2] 24.3 µM | Potency [7] 16.6 µM | Potency [3] 18.7 µM | Potency [4] 16.6 µM | Potency [9] 12.1 µM | Potency [8] 14.8 µM | Potency [5] 11.8 µM | Potency [6] 24.3 µM

CCn1c(=O)c2c(nc(C=Cc3ccc(OC)c(OC)c3)n2C)n(CC)c1=O
inactive: Potency [2] | Potency [3] | Potency [4] | Potency [5] | Potency [6]
active: Potency [10] 18.7 µM

N#CC(=C(N)Sc1ccc(N)cc1)c1ccccc1C(F)(F)F
inactive: Potency [1] | Potency [3] | Potency [8]
active: Potency [9] 4.82 µM

O=C(NNC(=O)c1ccc(CNS(=O)(=O)c2ccc(F)c(Cl)c2)cc1)c1ccccc1
inactive: Potency [10] | Potency [2] | Potency [7] | Potency [3] | Potency [4] | Potency [9] | Potency [5] | Potency [6]

CC1(C)CC(O)CC(C)(C)N1[O]
inactive: Potency [10] | Potency [2] | Potency [3] | Potency [4] | Potency [9] | Potency [5]
